This passage reports Potency results from PubChem BioAssay (Tox21).

The nature of assay [1]: Nuclear factor erythroid 2-related factor 2/antioxidant responsive element (Nrf2/ARE) small molecule agonists: qHTS cell viability counter screen in human keratinocytes (AID 1919968; active means well fitted curve in the direction sought with a large enough effect in the repeat runs; an effect the other way counts as inactive or inconclusive; further: nearly all actives have a fitted effect of over 55% in size; further: potency means the concentration at half of the fitted maximal effect). The essentials:
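Viability counter-screen: KeratinoSens reporter cells, DMSO-delivered compounds, 23 h at 37 C, CellTiter-Fluor fluorescence.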
In general terms: Quantitative high-throughput screening tests each substance at several concentrations.

Assay [2] in a line: Nuclear factor erythroid 2-related factor 2/antioxidant responsive element (Nrf2/ARE) small molecule agonists: luciferase reporter gene qHTS assay in human keratinocytes (AID 1919969). Further: nearly all actives have a fitted effect of over 35% in size. Further: potency means the concentration at half of the fitted maximal effect. Background: A reporter such as luciferase makes a cellular process visible.
Assay [3] concerns the target Gonadotropin-releasing hormone receptor (Homo sapiens) (UniProt P30968). Briefly: Human gonadotropin-releasing hormone receptor (GnRHR) small molecule agonists, calcium flux assay in GnRHR-HEK293 cells (AID 1920063). Further: nearly all actives have a fitted effect of over 35% in size. The essentials: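 Tox21-format agonist screen using human GnRHR-expressing HEK293 cells and a fluorescent calcium dye; kinetic 3-min fluorescence reading after compound addition, 15-point concentration series run in triplicate.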

The target in assay [4] is KiSS-1 receptor (Homo sapiens) (UniProt Q969F8). The assay can be described thus: Human kisspeptin (KISS1R) small molecule agonists, calcium flux assay in KISS1R-HEK293 cells (AID 1920064; active means well fitted curve in the direction sought with a large enough effect in the repeat runs; an effect the other way counts as inactive or inconclusive). In short, it runs like this:
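Intracellular calcium mobilization in KISS1R-HEK293 cells was recorded by fluorescence (Ex/Em 480/540) for 3 min following compound addition to cells pre-loaded 1 h with calcium dye.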
Background: Calcium assays in cells follow changes in intracellular calcium, usually with a dye or a luminescent sensor.

Assay [5] in a line: G protein-coupled receptor (GPCR) small molecule agonists, calcium flux assay: HEK293 wild type cell line counter screen (AID 1920065). The essentials:
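In this agonist-mode screen, ATP is the positive control and DMSO the vehicle. Cells grow 18 h before a 1 h dye incubation at 37 C; signal is taken at Ex/Em 480/540 over 3 min.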

Assay [6] is described as follows: p53 small molecule agonists, cell-based qHTS assay with rat liver microsomes (AID 1963578). The essentials: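 Fluorescence from a beta-lactamase reporter under a p53 response element was measured after cells had been incubated 16 h at 37 C with test compound and rat liver microsomes plus NADPH (0.5 mg/mL final each).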
The nature of assay [7]: p53 small molecule agonists, cell-based qHTS assay with human liver microsomes: qHTS cell viability counter screen (AID 1963579). Further: nearly all actives have a fitted effect of over 45% in size. Further: potency means the concentration at half of the fitted maximal effect. In short, it runs like this: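 Seed p53RE-bla cells at 4,000 per well; incubate 5 h at 37 C; add compound, human liver microsomes and NADPH; incubate 16 h at 37 C; add CellTiter-Glo; after 30 min at room temperature, read luminescence.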
A short description of assay [8]: p53 small molecule agonists, cell-based qHTS assay with rat liver microsomes: qHTS cell viability counter screen (AID 1963580). Further: nearly all actives have a fitted effect of over 45% in size. Further: potency means the concentration at half of the fitted maximal effect. In short, it runs like this:
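Intracellular ATP, by CellTiter-Glo luminescence, defines viability. HCT-116 p53RE-bla cells, 4,000 per well, were compound-treated in the presence of rat liver microsomes and NADPH for 16 h at 37 C.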

A short description of assay [9]: p53 small molecule agonists, cell-based qHTS assay: qHTS cell viability counter screen (AID 1963581). Further: nearly all actives have a fitted effect of over 45% in size. Further: potency means the concentration at half of the fitted maximal effect. The essentials: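 Compounds are pinned onto HCT-116 p53RE-bla cells and left 16 h at 37 C. Following the reporter FRET read, ATP is quantified by CellTiter-Glo luminescence after 30 min at room temperature.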
Assay [10] has as its target 5-hydroxytryptamine receptor 2A (Homo sapiens) (UniProt P28223). Briefly: 5-hydroxytryptamine receptor 2A (HTR2A) small molecule antagonists, cell-based qHTS assay (AID 1963586). Further: nearly all actives have a fitted effect of over 45% in size. In short, it runs like this:
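Antagonist-mode intracellular calcium assay: DOI (4 nM) added after 5 min compound pre-incubation at room temperature to dye-loaded HTR2A-CHO cells. Fluorescence followed for 3 min, sampled every second.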

For assay [11] the target is unchanged. Briefly: 5-hydroxytryptamine receptor 2A (HTR2A) small molecule agonists, cell-based qHTS assay (AID 1963587). Further: nearly all actives have a fitted effect of over 30% in size. In short, it runs like this: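 Kinetic calcium-flux fluorescence (2 min, 1 sec intervals) after compound addition in agonist mode. HTR2A-CHO cells were cultured 18 h, then dye-loaded 1 h at 37 C.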
The target in assay [12] is Muscarinic acetylcholine receptor M1 (Homo sapiens) (UniProt P11229). Briefly: Cholinergic receptor muscarinic 1 (CHRM1) small molecule antagonists, cell-based qHTS assay (AID 1963588). Further: nearly all actives have a fitted effect of over 40% in size. In short, it runs like this:
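CHRM1-CHO calcium-flux assay, antagonist mode. Cells were seeded 18 h, dye-loaded 1 h at 37 C and given compound for 5 min at RT, then acetylcholine was added at 50nM. FDSS fluorescence was read 3 min; 15 concentrations, three runs.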

For assay [13] the target is unchanged. Briefly: Cholinergic receptor muscarinic 1 (CHRM1) small molecule agonists, cell-based qHTS assay (AID 1963589). Further: nearly all actives have a fitted effect of over 35% in size. The essentials:
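Stable CHRM1-CHO cells (human receptor) were incubated 18 h, dye-loaded for 1 h at 37 C and exposed to test compounds for agonist activity, with calcium-dependent fluorescence followed kinetically.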

The nature of assay [14]: p53 small molecule agonists, cell-based qHTS assay (AID 1963582; active means well fitted activation curve with a large enough effect in the signal ratio in the repeat runs, not every such curve was filed as active; the % refers to the signal ratio). The essentials: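 Agonist activity was scored from beta-lactamase FRET fluorescence in p53RE-bla cells treated 16 h at 37 C with compounds in DMSO, substrate incubation being 2 h at room temperature.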
Assay [15] can be described thus: cAMP Responsive Elements (CRE) small molecule agonists, cell-based qHTS assay (AID 1963590). The essentials:
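FRET-based beta-lactamase readout (LiveBLAzer B/G, 2 h RT) quantified CRE activation in HEK 293T CRE-bla cells after 3 h treatment with DMSO-dissolved compounds.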

Assay [16] in a line: cAMP Responsive Elements (CRE) small molecule antagonists, cell-based qHTS assay (AID 1963591; active means well fitted inhibition curve with a large enough effect in the signal ratio in the repeat runs, not every such curve was filed as active; the % refers to the signal ratio). The essentials: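 qHTS in CRE-bla HEK 293T cells: compound in DMSO, then 0.25 uM NKH477 (final), 3 h at 37 °C/5% CO2; beta-lactamase FRET read-out after 2 h substrate incubation.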
The target of assay [17] is Beta-2 adrenergic receptor (Homo sapiens) (UniProt P07550). The assay can be described thus: Adrenergic beta2 receptor (ADRB2) small molecule antagonists, cell-based qHTS assay (AID 1963592). Further: series mostly up to about 92 µM; nearly all actives have a fitted effect of over 50% in size. The essentials: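 Cells (CHO, stable ADRB2 overexpression) incubated 18-20hr at 37C; compounds added from DMSO; agonist mix (1nM isoproterenol, 100uM IBMX, 25uM Ro-20-1724) added; 0.5hr RT; d2-cAMP and anti-cAMP-cryptate added; 1hr RT; 665/615 nm read.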

The target is the same in assay [18]. Briefly: Adrenergic beta2 receptor (ADRB2) small molecule agonists, cell-based qHTS assay (AID 1963593).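 Further: CHO cells stably overexpressing human ADRB2.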 In short, it runs like this:
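CHO cells stably over-expressing ADRB2 were plated overnight at 37C, then dosed with compounds plus a stimulation mix containing 100uM IBMX and 25uM Ro-20-1724 for 0.5hr at room temperature. cAMP was measured by HTRF competition, 1hr.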

In assay [19] the target is D(2) dopamine receptor (Homo sapiens) (UniProt P14416). Briefly: Dopamine D2 receptor (DRD2) small molecule agonists, cell-based qHTS assay (AID 1963594). Further: nearly all actives have a fitted effect of over 35% in size. The essentials:
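cAMP accumulation in DRD2-HEK293 cells measured by HTRF after 1 h detection; compounds added 10 min before NKH477 (200nM […]) forskolin-analogue stimulation, 30 min at room temperature, with Ro20-1724 present at 0.1 mM final.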

Assay [20] shares this target. The assay can be described thus: Dopamine D2 receptor (DRD2) small molecule antagonists, cell-based qHTS assay (AID 1963595; active means well fitted inhibition curve with a large enough effect in the signal ratio in the repeat runs, with a control signal flat; the % refers to the signal ratio). The essentials:
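Antagonism was scored as restored cAMP in HEK293-DRD2 cells. These cells were stimulated with 200 nM NKH477 and 12 nM quinpirole for 30 min at room temperature, in the presence of 0.1 mM Ro20-1724.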

Results filed as inconclusive are left out. The source made the active and inactive calls. Unless noted, the call rests on the fitted dose curve.

D(2) dopamine receptor (Homo sapiens), sequence (P14416 whole entry, looked up): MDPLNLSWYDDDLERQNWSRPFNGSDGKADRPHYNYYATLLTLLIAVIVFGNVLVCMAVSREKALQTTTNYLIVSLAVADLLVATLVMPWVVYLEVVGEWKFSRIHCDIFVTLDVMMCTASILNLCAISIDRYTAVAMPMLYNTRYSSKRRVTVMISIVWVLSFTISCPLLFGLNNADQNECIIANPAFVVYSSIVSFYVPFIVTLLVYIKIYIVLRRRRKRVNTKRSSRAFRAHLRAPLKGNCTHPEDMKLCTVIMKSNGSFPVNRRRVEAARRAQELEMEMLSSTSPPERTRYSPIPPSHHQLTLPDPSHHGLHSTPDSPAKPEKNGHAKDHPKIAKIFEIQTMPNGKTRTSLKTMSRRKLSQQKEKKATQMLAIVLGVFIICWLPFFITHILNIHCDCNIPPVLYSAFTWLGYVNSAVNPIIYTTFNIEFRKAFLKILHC
5-hydroxytryptamine receptor 2A (Homo sapiens), sequence (P28223 whole entry, looked up): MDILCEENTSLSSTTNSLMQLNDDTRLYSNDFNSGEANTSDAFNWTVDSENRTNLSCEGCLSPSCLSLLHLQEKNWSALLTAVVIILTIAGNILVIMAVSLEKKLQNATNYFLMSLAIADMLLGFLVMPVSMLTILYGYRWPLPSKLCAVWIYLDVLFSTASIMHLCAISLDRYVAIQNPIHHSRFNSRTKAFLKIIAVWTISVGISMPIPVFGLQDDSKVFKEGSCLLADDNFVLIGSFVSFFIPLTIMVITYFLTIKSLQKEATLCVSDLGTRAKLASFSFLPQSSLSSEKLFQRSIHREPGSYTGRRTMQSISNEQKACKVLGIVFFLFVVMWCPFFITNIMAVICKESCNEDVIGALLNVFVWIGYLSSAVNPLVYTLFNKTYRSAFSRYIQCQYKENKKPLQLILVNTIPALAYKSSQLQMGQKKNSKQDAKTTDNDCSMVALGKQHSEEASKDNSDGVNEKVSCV
KiSS-1 receptor (Homo sapiens), sequence (Q969F8 whole entry, looked up): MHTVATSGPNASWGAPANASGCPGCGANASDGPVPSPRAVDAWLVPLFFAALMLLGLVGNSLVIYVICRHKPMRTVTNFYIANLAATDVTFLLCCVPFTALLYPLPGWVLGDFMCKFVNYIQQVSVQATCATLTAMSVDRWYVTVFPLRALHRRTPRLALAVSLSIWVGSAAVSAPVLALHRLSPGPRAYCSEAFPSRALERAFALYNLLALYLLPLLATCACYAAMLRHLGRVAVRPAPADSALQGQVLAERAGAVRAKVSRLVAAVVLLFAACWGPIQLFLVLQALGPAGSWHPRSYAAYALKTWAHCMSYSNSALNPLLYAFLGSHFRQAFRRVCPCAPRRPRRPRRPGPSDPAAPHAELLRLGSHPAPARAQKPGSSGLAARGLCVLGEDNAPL
Muscarinic acetylcholine receptor M1 (Homo sapiens), sequence (P11229 whole entry, looked up): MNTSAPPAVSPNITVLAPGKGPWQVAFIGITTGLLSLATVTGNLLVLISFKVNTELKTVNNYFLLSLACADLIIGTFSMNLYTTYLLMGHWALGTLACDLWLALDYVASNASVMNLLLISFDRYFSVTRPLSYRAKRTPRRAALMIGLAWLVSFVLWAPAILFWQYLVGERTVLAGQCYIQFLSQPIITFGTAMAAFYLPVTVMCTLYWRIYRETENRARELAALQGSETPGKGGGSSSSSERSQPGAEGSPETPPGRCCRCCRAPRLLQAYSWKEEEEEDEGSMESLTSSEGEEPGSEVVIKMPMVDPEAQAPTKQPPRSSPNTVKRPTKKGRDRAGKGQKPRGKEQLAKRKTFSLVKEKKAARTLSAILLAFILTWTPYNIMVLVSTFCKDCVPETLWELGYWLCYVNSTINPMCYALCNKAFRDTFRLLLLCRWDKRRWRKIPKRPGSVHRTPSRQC
Gonadotropin-releasing hormone receptor (Homo sapiens), sequence (P30968 whole entry, looked up): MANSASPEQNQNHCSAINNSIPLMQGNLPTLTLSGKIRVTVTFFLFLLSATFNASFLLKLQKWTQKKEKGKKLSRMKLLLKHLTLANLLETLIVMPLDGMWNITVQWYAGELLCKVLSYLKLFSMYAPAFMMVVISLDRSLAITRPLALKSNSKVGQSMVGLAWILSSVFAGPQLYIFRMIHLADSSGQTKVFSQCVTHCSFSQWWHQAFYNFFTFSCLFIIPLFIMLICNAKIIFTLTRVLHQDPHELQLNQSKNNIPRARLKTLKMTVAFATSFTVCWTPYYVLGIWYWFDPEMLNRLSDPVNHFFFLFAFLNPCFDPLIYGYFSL
Beta-2 adrenergic receptor (Homo sapiens), sequence (P07550 whole entry, looked up): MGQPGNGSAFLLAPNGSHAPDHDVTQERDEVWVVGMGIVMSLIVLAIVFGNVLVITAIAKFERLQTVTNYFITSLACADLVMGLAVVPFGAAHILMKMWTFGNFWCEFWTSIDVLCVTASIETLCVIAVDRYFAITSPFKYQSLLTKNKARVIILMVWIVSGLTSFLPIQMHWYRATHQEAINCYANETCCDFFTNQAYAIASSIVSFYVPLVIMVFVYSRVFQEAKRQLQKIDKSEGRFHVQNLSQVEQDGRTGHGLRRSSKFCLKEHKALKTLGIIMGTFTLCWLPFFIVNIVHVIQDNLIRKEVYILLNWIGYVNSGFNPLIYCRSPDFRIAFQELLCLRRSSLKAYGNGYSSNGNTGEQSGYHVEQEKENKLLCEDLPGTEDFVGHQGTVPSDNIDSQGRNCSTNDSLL

As for `CCN=C1C=CC(=C(c2ccc(N(CC)CC)cc2)c2ccc(N(CC)CC)cc2)c2ccccc21`, the Potency in [1] is 19.2 µM (active); in assay [7] it was 22.8 µM (active); in assay [8], 40.5 µM (active); in assay [9], 36.1 µM (active). Also, the Potency entry in assay [2], in assay [3], in assay [4], in assay [5], in [6] and in assay [10] was “inactive” in each case. Besides, the Potency result in assay [11], in assay [12] and in assay [13] was “inactive” throughout.
For the compound `CC(=O)OC/C=C(/C)CCC=C(C)C`, the Potency entry in [1], in [2], in [3], in assay [4], in assay [5] and in assay [6] was “inactive” throughout. Further, the Potency result in assay [7], in assay [8], in assay [9], in assay [14], in [11] and in assay [12] was “inactive” in each case. The Potency result in assay [13], in assay [15], in assay [16], in assay [17], in assay [18] and in assay [19] was “inactive” in each case. In addition, in assay [20], the Potency entry is “inactive”.
As for `CC(=O)OCCC(C)CC(C)(C)C` (stereo unspecified), the Potency entry in assay [1], in [2], in assay [3], in assay [4], in [5] and in assay [6] was “inactive” in each case. Besides, the Potency entry in [7], in assay [8], in [9], in [14], in [10] and in assay [11] was “inactive” throughout. Besides, the Potency entry in assay [12], in assay [13], in assay [15], in assay [16], in [18] and in assay [19] was “inactive” throughout. Moreover, the Potency result in [20] was “inactive”.
Regarding `CC(C)(C)c1cc(/C=C2\SC(=N)NC2=O)cc(C(C)(C)C)c1O`, the Potency in [1] is 30.6 µM (active). Moreover, the Potency entry in assay [2], in [3], in assay [4], in assay [5], in assay [6] and in [7] was “inactive” in each case. In addition, the Potency entry in assay [8], in assay [11], in [12], in assay [13] and in assay [20] was “inactive” in each case.
As to `CC(=O)Oc1ccc2c(c1)CC[C@@H]1[C@@H]2CC[C@]2(C)[C@@H](O)CC[C@@H]12`, the Potency result in [1], in [2], in assay [3], in [4], in assay [5] and in assay [6] was “inactive” in each case. Besides, the Potency result in assay [7], in [9], in assay [14], in assay [10], in assay [11] and in [12] was “inactive” throughout. The Potency result in assay [13], in [15], in assay [16], in [17], in assay [19] and in assay [20] was “inactive” each time.
Turning to `O=C(O)c1c2ccccc2cc2ccccc12`, the Potency entry in assay [1], in assay [3], in assay [4], in assay [5], in assay [6] and in assay [7] was “inactive” in each case. For the same compound, the Potency result in assay [8], in assay [14], in assay [10], in [11], in [12] and in assay [13] was “inactive” in each case. Moreover, the Potency result in assay [16], in assay [17], in [18], in assay [19] and in assay [20] was “inactive” throughout. Moreover, in [2], the Potency was 48.4 µM (active).
Take `C=CCOCC(O)CCl` (stereo unspecified): the Potency entry in assay [1], in assay [2], in assay [3], in [4], in assay [5] and in assay [6] was “inactive” throughout. Further, the Potency entry in assay [7], in [8], in [14], in assay [11], in assay [12] and in assay [13] was “inactive” in each case. The Potency entry in assay [15], in assay [16], in assay [17], in assay [19] and in [20] was “inactive” throughout.
